The results in this text go back to PubChem BioAssay AID651642 (Sanford-Burnham Center for Chemical Genomics, 2012).

Values without a mark were called inactive. Active and inactive are the calls of the source.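 How the source made its calls: active means average half-effect concentration of 10 µM or less in every one of the four cell panels; inactive means the rest.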

This experiment relates to HL-1. As to the kind of experiment: cardiomyocyte survival under oxidative or metabolic stress – cell-based, panel, H9c2 and HL-1, H2O2, 2-deoxyglucose, ATP luminescence, SAR follow-up (AID 651642).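 On activity: plate controls were H2O2 plus DMSO for no effect and cells kept without H2O2 for full effect.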 As to conditions: H9c2/HL-1 cardiomyocyte H2O2 oxidative damage, mean of runs; activity: with H2O2, at 0.154 µM; outcome: with H2O2.
`CCOC(=O)c1cccc(NC(=O)c2cc(-c3cc(OC)c(OC)c(OC)c3)nc3ccccc23)c1`: the activity is 0.2% (active). Same read-out and setting: with `COc1cc(-c2cc(C(=O)Nc3cccc(C(C)=O)c3)c3cc(C)ccc3n2)cc(OC)c1OC` the figure was 2.4% (active); with `CCOC(=O)c1cccc(NC(=O)CNC(=O)c2cc(-c3cc(OC)c(OC)c(OC)c3)nc3ccccc23)c1`, -0.899%; with `COc1ccc2c(c1OC)C(=O)N1c3ccccc3C(=O)N(Cc3ccc(C)cc3)C21` (configuration not stated), 9.89%.

`COc1ccc2nc(-c3cc(OC)c(OC)c(OC)c3)cc(C(=O)Nc3cccc(C(C)=O)c3)c2c1`: the outcome was “inactive”. On to `CCOC(=O)c1cccc(NC(=O)CNC(=O)c2cc(-c3cc(OC)c(OC)c(OC)c3)nc3c(Cl)cccc23)c1`, for which the activity was -2.82%. The same measure, in the same setting: with `COc1ccc2c(c1OC)C(=O)N1c3ccccc3C(=O)N(Cc3ccccc3Cl)C21` (configuration not stated) the figure was 2.73%. On the same count and under the same terms, with `COc1cc(-c2cc(C(=O)NCC(=O)O)c3ccccc3n2)cc(OC)c1OC` the figure was -0.263%; with `COc1cc(-c2cc(C(=O)Nc3cccc(C(C)=O)c3)c3cc(F)ccc3n2)cc(OC)c1OC`, -2.5% (active); with `CCOC(=O)c1cccc(NC(=O)c2cc(-c3cc(OC)c(OC)c(OC)c3)nc3ccc(Br)cc23)c1`, 0.456%. Same read-out and setting: with `COc1cc(-c2cc(C(=O)Nc3cccc(C(=O)N4CCOCC4)c3)c3ccccc3n2)cc(OC)c1OC` the figure was -0.415%; with `COc1cc(-c2cc(C(=O)NCC(=O)Nc3cccc(C(C)=O)c3)c3cccc(Cl)c3n2)cc(OC)c1OC`, 8.31%.
